Experimental data as given in PubChem BioAssay (Tox21).
Records with an inconclusive call do not appear. Activity calls are given as the source filed them. Unless noted, the call rests on the fitted dose curve; in most records, active means well fitted curve in the direction sought with a large enough effect in the repeat runs; inconclusive means weak or mixed curves; inactive means no such curve, though single readings can be large; an effect the other way counts as inactive or inconclusive.

Columns and labels:
[1] = Caspase-3/7 induction in HepG2 cells by small molecules, qHTS assay (AID 1346978); further: nearly all actives have a fitted effect of over 15% in size
Outline: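 Caspase-3/7 induction was measured by Caspase-Glo 3/7 luminescence (30 min, room temperature) after a 17 hr compound exposure of wild-type HepG2 cells seeded at 2,000 per well and pre-incubated 5 hr.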

[2] = Caspase-3/7 induction in CHO-K1 cells by small molecules, qHTS cell viability counter screen (AID 1346979); further: nearly all actives have a fitted effect of over 35% in size
Outline: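 Viability readout by fluorescence (CellTiter-Fluor) on wild-type CHO-K1 cells exposed for 16hr at 37C and 5% CO2 to compounds delivered in DMSO; reagent incubated 1hr before reading.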

[3] = Caspase-3/7 induction in CHO-K1 cells by small molecules, qHTS assay (AID 1346980); further: nearly all actives have a fitted effect of over 15% in size
Outline: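 Luminescent Caspase-Glo 3/7 read (30min, room temperature) quantified apoptosis induction. Cells were wild-type CHO-K1, treated with compound for 17hr at 37 C and 5% CO2.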

[4] = Caspase-3/7 induction in HepG2 cells by small molecules, qHTS cell viability counter screen (AID 1346981); further: series mostly up to about 92 µM; nearly all actives have a fitted effect of over 30% in size
Outline: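 Wild-type HepG2 cells (2,000/well) were allowed to settle for 5 hr at 37 C, 5% CO2, then dosed with compounds in DMSO by pin transfer. After 16 hr at 37 C, CellTiter-Fluor was added and fluorescence read 1 hr later.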

[5] = target: Nuclear receptor subfamily 1 group I member 2 (Homo sapiens) (UniProt O75469); test: Human pregnane X receptor (PXR) small molecule agonists, qHTS assay (AID 1346982); further: nearly all actives have a fitted effect of over 35% in size; further: potency means the concentration at half of the fitted maximal effect
Nuclear receptor subfamily 1 group I member 2 (Homo sapiens), sequence (O75469 whole entry, looked up): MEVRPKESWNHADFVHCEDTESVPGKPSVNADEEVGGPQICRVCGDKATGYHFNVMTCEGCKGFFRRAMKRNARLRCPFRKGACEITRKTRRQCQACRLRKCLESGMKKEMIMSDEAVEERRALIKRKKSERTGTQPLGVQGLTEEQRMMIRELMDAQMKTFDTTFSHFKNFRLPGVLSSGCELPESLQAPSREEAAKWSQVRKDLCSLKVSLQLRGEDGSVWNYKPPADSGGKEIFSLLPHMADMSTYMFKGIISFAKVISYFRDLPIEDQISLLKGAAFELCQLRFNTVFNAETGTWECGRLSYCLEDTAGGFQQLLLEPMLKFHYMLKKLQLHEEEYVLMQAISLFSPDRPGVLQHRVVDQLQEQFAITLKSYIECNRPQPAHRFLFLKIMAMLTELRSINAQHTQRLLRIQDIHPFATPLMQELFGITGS
Outline: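 PXR-Luc HepG2 cells (CYP3A4 promoter-driven luciferase) were seeded in medium with 5% charcoal-stripped FBS, left 5 hr at 37 C, then exposed to compounds in DMSO for 24 hr. Luminescence was read after ONE-Glo addition.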

[6] = target: Acetylcholinesterase (Homo sapiens) (UniProt P22303); test: Acetylcholinesterase (AChE) small molecule antagonists: colormetric cell-based qHTS assay (AID 1347395; calls by dose curve; further: nearly all actives have a fitted effect of over 30% in size; further: potency means the concentration at half of the fitted maximal effect)
Acetylcholinesterase (Homo sapiens), sequence (P22303 whole entry, looked up): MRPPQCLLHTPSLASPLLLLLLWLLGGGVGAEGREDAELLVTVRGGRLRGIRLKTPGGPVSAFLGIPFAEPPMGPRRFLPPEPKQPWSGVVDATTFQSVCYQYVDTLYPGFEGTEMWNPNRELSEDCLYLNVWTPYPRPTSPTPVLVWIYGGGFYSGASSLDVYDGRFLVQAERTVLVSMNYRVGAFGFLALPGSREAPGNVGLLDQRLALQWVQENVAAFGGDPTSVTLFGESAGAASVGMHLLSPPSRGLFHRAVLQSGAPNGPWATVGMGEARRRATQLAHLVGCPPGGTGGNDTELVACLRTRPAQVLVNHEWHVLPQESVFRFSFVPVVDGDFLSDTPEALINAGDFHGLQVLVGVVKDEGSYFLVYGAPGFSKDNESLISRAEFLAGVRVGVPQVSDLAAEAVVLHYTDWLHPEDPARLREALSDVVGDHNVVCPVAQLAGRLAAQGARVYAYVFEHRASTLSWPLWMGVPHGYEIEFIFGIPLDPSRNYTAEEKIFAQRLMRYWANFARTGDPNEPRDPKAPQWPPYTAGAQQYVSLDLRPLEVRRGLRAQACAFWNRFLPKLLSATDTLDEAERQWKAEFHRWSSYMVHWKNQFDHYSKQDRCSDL
Outline: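 Homogeneous whole-cell format. SH-SY5Y cells seeded overnight, dosed with compound (30 min, 37 C, 5% CO2), then given DTNB/acetylthiocholine cocktail for 90 min at 37 C; colorimetric signal.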

[7] = target: Acetylcholinesterase (Homo sapiens) (UniProt P22303); test: Acetylcholinesterase (AChE) small molecule antagonists: enzyme-based qHTS assay (AID 1347397; calls by dose curve; further: nearly all actives have a fitted effect of over 55% in size; further: potency means the concentration at half of the fitted maximal effect); conditions: Potency: AChE enzyme activity inhibition; outcome: AChE enzyme activity inhibition
Outline: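 Absorbance-based detection of thiocholine with DTNB served as the read-out. Recombinant human AChE was exposed to compound for 30 min at RT before a 10 min RT incubation with acetylthiocholine.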

[8] = target: Acetylcholinesterase (Homo sapiens) (UniProt P22303); test: Acetylcholinesterase (AChE) small molecule antagonists: fluorescence cell-based qHTS assay (AID 1347398; calls by dose curve; further: nearly all actives have a fitted effect of over 50% in size; further: potency means the concentration at half of the fitted maximal effect); conditions: Potency: AChE activity; outcome: AChE activity
Outline: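 Fluorimetric cell-based assay: intact SH-SY5Y cells, 30 min compound preincubation at 37 C, acetylthiocholine substrate with thiol probe Thiolite Green, 40 min RT development, fluorescence 490/520 nm.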

[9] = target: Acetylcholinesterase (Homo sapiens) (UniProt P22303); test: Acetylcholinesterase (AChE) small molecule antagonists: enzyme-based qHTS assay with human liver microsomes (AID 1347399; calls by dose curve; further: nearly all actives have a fitted effect of over 60% in size; further: potency means the concentration at half of the fitted maximal effect); conditions: Potency: qHTS inhibition; outcome: qHTS inhibition
Outline: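 Recombinant human AChE (50 mU/mL in the enzyme mix) and human liver microsomes (0.25 mg/mL final) were preincubated with compound and NADPH (0.25 mg/mL final) for 30 min at 37 C. Acetylthiocholine/DTNB was then added; thiocholine was read colorimetrically after 10 min at room temperature.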

[10] = target: Cytochrome P450 1A2 (Homo sapiens) (UniProt P05177); test: Cytochrome P450 Family 1 Subfamily A Member 2 (CYP1A2) small molecule antagonists: luciferase reporter qHTS assay (AID 1671199); further: nearly all actives have a fitted effect of over 50% in size; further: potency means the concentration at half of the fitted maximal effect
Cytochrome P450 1A2 (Homo sapiens), sequence (P05177 whole entry, looked up): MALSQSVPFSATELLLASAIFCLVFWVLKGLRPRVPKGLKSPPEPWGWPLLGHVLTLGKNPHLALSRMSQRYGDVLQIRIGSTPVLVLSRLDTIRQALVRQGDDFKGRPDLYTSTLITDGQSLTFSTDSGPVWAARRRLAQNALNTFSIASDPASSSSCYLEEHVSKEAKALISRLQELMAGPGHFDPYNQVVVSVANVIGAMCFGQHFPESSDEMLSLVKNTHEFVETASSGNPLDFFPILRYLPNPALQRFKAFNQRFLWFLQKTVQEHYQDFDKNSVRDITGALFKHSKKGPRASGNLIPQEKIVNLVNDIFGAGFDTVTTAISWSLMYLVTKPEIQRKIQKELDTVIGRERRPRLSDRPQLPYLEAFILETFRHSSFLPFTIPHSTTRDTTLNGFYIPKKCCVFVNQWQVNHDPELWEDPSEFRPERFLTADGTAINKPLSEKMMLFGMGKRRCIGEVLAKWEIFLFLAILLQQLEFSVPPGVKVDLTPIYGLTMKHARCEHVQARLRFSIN
Outline: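 Human CYP1A2 activity measured with a P450-Glo proluciferin substrate; compounds in DMSO preincubated 10 min at room temperature with enzyme-substrate mix, then NADPH regeneration system added for 1 h. Luciferin detection reagent, 20 min, luminescence read.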

[11] = target: Cytochrome P450 3A4 (Homo sapiens) (UniProt P08684); test: Cytochrome P450 Family 3 Subfamily A Member 4 (CYP3A4) small molecule antagonists: luciferase reporter qHTS assay (AID 1671201); further: nearly all actives have a fitted effect of over 50% in size; further: potency means the concentration at half of the fitted maximal effect
Cytochrome P450 3A4 (Homo sapiens), sequence (P08684 whole entry, looked up): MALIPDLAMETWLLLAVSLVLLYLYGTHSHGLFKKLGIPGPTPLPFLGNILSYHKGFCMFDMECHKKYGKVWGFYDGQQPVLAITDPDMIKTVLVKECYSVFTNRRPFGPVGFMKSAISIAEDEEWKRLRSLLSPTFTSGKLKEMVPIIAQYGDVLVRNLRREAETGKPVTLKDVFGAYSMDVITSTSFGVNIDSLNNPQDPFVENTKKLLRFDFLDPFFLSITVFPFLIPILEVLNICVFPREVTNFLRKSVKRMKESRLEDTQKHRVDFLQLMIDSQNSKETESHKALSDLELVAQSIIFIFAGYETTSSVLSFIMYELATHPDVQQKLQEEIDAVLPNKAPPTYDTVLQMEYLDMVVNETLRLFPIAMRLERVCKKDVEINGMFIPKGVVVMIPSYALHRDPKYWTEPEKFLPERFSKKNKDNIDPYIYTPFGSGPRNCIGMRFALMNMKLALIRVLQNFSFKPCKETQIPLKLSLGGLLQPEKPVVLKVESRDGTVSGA
Outline: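 Relative luminescence units after 20 min with luciferin detection reagent served as read-out. Beforehand, CYP3A4 turned over a proluciferin substrate for 1 h at room temperature with NADPH regeneration, following 10 min compound preincubation.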

[12] = target: Cytochrome P450 2D6 (Homo sapiens) (UniProt P10635); test: Cytochrome P450 Family 2 Subfamily D Member 6 (CYP2D6) small molecule antagonists: luciferase reporter qHTS assay (AID 1671196); further: nearly all actives have a fitted effect of over 50% in size; further: potency means the concentration at half of the fitted maximal effect
Cytochrome P450 2D6 (Homo sapiens), sequence (P10635 whole entry, looked up): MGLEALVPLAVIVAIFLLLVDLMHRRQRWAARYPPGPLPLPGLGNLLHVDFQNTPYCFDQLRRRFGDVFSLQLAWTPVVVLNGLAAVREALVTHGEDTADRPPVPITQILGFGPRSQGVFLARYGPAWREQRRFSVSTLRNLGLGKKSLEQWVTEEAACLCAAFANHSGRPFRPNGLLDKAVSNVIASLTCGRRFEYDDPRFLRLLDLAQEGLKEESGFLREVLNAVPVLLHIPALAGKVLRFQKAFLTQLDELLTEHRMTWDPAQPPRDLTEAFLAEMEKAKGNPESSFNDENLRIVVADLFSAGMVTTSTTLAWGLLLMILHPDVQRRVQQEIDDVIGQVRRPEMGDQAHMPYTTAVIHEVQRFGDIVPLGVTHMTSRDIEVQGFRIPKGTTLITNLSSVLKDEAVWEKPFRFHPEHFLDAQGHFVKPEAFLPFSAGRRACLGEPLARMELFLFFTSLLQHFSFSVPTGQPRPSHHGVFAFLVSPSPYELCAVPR
Outline: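 CYP2D6 enzyme–substrate mix was held with compound for 10 min at room temperature, then NADPH regeneration solution was added and the reaction ran 1 h at room temperature. Luciferin product was detected by luminescence after 20 min with detection reagent.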

[13] = target: Cytochrome P450 2C19 (Homo sapiens) (UniProt P33261); test: Cytochrome P450 Family 2 Subfamily C Member 19 (CYP2C19) small molecule antagonists: luciferase reporter qHTS assay (AID 1671197); further: nearly all actives have a fitted effect of over 65% in size; further: potency means the concentration at half of the fitted maximal effect
Cytochrome P450 2C19 (Homo sapiens), sequence (P33261 whole entry, looked up): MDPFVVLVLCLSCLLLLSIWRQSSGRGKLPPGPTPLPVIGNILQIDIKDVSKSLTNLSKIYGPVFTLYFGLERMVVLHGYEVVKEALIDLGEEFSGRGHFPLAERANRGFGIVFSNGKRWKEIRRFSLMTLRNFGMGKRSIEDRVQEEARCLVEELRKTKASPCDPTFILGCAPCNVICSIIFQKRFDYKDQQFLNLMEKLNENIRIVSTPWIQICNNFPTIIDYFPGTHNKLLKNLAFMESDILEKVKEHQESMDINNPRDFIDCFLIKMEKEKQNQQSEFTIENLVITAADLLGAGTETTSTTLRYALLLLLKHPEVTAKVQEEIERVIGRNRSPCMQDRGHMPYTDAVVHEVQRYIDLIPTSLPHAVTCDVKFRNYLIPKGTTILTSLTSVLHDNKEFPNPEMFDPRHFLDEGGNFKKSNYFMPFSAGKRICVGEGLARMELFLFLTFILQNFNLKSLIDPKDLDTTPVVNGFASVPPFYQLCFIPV
Outline: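 Relative luminescence units recorded 20 min after the detection reagent stopped a 1 h, 37C CYP2C19 reaction on proluciferin substrate, which was started by NADPH regeneration following 10 min room-temperature compound preincubation; ketoconazole positive control.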

[14] = target: Cytochrome P450 2C9 (Homo sapiens) (UniProt P11712); test: Cytochrome P450 Family 2 Subfamily C Member 9 (CYP2C9) small molecule antagonists: luciferase reporter qHTS assay (AID 1671198); further: nearly all actives have a fitted effect of over 50% in size; further: potency means the concentration at half of the fitted maximal effect
Cytochrome P450 2C9 (Homo sapiens), sequence (P11712 whole entry, looked up): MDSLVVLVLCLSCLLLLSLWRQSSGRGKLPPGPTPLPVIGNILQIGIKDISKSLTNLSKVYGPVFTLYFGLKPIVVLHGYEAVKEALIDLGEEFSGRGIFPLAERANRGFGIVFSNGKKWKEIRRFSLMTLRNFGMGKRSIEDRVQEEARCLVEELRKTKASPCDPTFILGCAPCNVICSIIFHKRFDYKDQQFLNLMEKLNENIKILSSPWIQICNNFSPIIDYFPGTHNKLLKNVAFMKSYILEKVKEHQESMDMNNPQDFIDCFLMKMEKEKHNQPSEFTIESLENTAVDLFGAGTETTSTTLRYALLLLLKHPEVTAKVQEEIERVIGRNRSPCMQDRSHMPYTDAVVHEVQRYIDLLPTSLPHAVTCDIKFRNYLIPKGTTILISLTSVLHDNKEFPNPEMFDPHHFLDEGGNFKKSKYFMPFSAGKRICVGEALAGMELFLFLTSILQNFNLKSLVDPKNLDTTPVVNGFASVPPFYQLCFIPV
Outline: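 Enzyme-substrate mix preincubated with compound 10 min at room temperature; reaction started with NADPH regeneration solution, 1 h 37C. Luminescent luciferin product read after 20 min detection reagent.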

[15] = target: Voltage-gated inwardly rectifying potassium channel KCNH2 (Homo sapiens) (UniProt Q12809); test: Human Ether-a-go-go-Related Gene (hERG) channel small molecule antagonists: fluorescence cell-based qHTS assay (AID 1671200)
Voltage-gated inwardly rectifying potassium channel KCNH2 (Homo sapiens), sequence (Q12809 whole entry, looked up): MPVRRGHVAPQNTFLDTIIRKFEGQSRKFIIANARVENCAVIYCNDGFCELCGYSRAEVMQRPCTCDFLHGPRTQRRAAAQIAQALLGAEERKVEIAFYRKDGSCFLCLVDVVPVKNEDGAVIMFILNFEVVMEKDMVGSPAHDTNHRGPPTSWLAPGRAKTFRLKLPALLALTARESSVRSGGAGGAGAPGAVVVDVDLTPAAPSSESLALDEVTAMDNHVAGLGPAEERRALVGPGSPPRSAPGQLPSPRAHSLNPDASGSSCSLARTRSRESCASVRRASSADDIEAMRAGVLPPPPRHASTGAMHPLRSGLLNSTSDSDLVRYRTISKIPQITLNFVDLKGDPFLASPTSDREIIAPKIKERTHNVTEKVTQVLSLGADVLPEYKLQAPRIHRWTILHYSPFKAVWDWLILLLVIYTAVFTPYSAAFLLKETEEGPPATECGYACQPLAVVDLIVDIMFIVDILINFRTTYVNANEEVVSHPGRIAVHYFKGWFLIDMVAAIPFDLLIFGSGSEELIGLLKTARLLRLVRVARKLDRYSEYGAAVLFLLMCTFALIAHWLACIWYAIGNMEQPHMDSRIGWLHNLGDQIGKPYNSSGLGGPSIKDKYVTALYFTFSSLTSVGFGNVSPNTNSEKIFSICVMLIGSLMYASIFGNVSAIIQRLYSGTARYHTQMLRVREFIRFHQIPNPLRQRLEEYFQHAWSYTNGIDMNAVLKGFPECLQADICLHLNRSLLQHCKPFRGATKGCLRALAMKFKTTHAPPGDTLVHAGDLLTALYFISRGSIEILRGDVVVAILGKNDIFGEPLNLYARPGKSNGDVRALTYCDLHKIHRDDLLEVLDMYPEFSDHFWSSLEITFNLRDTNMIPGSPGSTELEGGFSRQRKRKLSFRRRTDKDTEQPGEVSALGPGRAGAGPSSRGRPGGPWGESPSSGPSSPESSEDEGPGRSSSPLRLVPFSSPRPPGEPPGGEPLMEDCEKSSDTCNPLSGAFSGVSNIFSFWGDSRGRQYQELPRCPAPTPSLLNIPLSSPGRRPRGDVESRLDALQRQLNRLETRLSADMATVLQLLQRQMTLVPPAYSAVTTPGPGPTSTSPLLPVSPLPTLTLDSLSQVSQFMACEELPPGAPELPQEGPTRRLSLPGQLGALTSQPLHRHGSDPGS
Outline: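 Thallium served as the potassium surrogate; its influx into dye-loaded U2OS cells carrying the channel was measured by fluorescence over 2 min.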

Measured: Potency

CCC1(CC)C(=O)C=CNC1=O
active: [10] 15.5 µM
not listed: [12] | [13] | [14] | [15]
inactive: all other assays above

CS(=O)(=O)c1ccc(C(=O)C2C(=O)CCCC2=O)c(Cl)c1COCC(F)(F)F
active: [6] 28.3 µM | [14] 6.33 µM
not listed: [8] | [11] | [15]
inactive: all other assays above

CCc1ccc(C2CCNCC2)cc1
active: [12] 0.617 µM
not listed: [10] | [15]
inactive: all other assays above

Cc1cc(OC(=O)N(C)C)nn1C(=O)N(C)C
active: [6] 7.1 µM | [7] 5.03 µM | [8] 1.26 µM | [9] 39.9 µM | [12] 31.7 µM | [13] 35.6 µM
not listed: [10]
inactive: all other assays above

CCCCS(=O)(=O)Cl
not listed: [13]
inactive: all other assays above

O=C(CCl)NCO
not listed: [10]
inactive: all other assays above

C(COCC1CO1)OCC1CO1 (centres undefined)
active: [5] 48.6 µM
not listed: [12]
inactive: all other assays above

O=C(Cl)C(Cl)Cl
not listed: [10]
inactive: all other assays above

NNCc1ccccc1
active: [5] 55.5 µM | [12] 11.5 µM | [13] 36.2 µM | [14] 45.6 µM | [10] 12.9 µM | [11] 32.3 µM
not listed: [7] | [15]
inactive: all other assays above
